Experiment [1] concerns PRMT1 (protein arginine N-methyltransferase 1). As to the kind of experiment: small molecules binding arginine methyltransferase PRMT1 – biochemical, small-molecule microarray, 635 nm fluorescence, primary screen (AID 1088).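 Further: binding of Prmt1 protein to compounds spotted on small-molecule microarray slides.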 The note with it: higher = more signal.
Experiment [2] is described as follows: growth effects on S. cerevisiae YJM789 – YJM789 clinical isolate, OD600, 24 h, basal, primary screen (AID 1089).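 Further: growth of clinical yeast isolate S. cerevisiae YJM 789 seeded 1000 cells per well; test concentration not given here.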 The note with it: higher = more signal, called active from +8 up or from −8 down.
Experiment [3] is described as follows: S. pombe growth modifiers, basal conditions – strain 972, OD600, 24 h, no modulator, primary screen (AID 1090).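 Further: basal condition with compound alone and no growth modifier present; test concentration not given here.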 Particulars: S. pombe 972 growth, higher = more signal, called active from +8 up or from −8 down.
A short description of experiment [4]: budding yeast growth modifiers under rapamycin – strain BY4716, OD600, 96 h, primary screen (AID 1091). Further: test concentration not given here. Particulars: S. cerevisiae BY4716 + rapamycin, higher = more signal, called active from +8 up or from −8 down.
Experiment [5] addresses Torsin-1A-interacting protein 2 (Homo sapiens) (UniProt Q8NFQ8). Nature of the experiment: small molecules binding lysate-expressed LULL1 – cell lysate, human LULL1 lysate, 635/667 nm fluorescence, primary screen (AID 1092).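 Further: probe is lysate of COS7 cells overexpressing human LULL1; score merges per-feature 667 nm fluorescence with signal-to-noise.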 Particulars: small-molecule microarray, hLULL1 lysate binding, 635 nm fluorescence; higher = more signal.
Experiment [6] can be described thus: optical density change of DRC41 E. coli – strain DRC41, OD650, 24 h, E. coli filamentation project, primary screen (AID 1093).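 Further: MC1000 strain lacking acrAB efflux and sulA so SOS filamentation is blocked; test concentration not given here.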 Particulars: E. coli DRC41 growth, higher = more signal, called active from +8 up or from −8 down.
Experiment [7] in a line: probe aLefty2 binding to arrayed compounds – biochemical, biotinylated probe, 635/667 nm fluorescence, primary screen (AID 1094).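 Further: score merges spot fluorescence near 667 nm with spot signal-to-noise ratio.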 The note with it: small-molecule microarray, higher = more signal.
Experiment [8] relates to Noggin (protein binding on small-molecule microarray). Nature of the experiment: small molecules binding Noggin protein – biochemical, 635/667 nm fluorescence, primary screen (AID 1095).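 Further: score merges 667 nm feature fluorescence with signal to noise over triplicate slides.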 The note with it: 635 nm fluorescence, higher = more signal.
In experiment [9] the target is Neurogenic locus notch homolog protein 3 (Homo sapiens) (UniProt Q9UM47). As to the kind of experiment: small molecules binding NOTCH3 protein – biochemical, 635/667 nm fluorescence, primary screen (AID 1096). Particulars: small-molecule microarray, 635 nm fluorescence, higher = more signal.
Experiment [10] is described as follows: probe aEGFR binding to arrayed compounds – biochemical, biotinylated probe, 635/667 nm fluorescence, primary screen (AID 1097).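 Further: probe is a biotinylated anti-EGFR antibody binding compounds printed on slides; score combines fluorescence near 667 nm and signal to noise of each spot.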 The note with it: small-molecule microarray, higher = more signal.

SMILES strings stand for the structures. The source made the active and inactive calls.

Neurogenic locus notch homolog protein 3 (Homo sapiens), sequence (Q9UM47 whole entry, looked up): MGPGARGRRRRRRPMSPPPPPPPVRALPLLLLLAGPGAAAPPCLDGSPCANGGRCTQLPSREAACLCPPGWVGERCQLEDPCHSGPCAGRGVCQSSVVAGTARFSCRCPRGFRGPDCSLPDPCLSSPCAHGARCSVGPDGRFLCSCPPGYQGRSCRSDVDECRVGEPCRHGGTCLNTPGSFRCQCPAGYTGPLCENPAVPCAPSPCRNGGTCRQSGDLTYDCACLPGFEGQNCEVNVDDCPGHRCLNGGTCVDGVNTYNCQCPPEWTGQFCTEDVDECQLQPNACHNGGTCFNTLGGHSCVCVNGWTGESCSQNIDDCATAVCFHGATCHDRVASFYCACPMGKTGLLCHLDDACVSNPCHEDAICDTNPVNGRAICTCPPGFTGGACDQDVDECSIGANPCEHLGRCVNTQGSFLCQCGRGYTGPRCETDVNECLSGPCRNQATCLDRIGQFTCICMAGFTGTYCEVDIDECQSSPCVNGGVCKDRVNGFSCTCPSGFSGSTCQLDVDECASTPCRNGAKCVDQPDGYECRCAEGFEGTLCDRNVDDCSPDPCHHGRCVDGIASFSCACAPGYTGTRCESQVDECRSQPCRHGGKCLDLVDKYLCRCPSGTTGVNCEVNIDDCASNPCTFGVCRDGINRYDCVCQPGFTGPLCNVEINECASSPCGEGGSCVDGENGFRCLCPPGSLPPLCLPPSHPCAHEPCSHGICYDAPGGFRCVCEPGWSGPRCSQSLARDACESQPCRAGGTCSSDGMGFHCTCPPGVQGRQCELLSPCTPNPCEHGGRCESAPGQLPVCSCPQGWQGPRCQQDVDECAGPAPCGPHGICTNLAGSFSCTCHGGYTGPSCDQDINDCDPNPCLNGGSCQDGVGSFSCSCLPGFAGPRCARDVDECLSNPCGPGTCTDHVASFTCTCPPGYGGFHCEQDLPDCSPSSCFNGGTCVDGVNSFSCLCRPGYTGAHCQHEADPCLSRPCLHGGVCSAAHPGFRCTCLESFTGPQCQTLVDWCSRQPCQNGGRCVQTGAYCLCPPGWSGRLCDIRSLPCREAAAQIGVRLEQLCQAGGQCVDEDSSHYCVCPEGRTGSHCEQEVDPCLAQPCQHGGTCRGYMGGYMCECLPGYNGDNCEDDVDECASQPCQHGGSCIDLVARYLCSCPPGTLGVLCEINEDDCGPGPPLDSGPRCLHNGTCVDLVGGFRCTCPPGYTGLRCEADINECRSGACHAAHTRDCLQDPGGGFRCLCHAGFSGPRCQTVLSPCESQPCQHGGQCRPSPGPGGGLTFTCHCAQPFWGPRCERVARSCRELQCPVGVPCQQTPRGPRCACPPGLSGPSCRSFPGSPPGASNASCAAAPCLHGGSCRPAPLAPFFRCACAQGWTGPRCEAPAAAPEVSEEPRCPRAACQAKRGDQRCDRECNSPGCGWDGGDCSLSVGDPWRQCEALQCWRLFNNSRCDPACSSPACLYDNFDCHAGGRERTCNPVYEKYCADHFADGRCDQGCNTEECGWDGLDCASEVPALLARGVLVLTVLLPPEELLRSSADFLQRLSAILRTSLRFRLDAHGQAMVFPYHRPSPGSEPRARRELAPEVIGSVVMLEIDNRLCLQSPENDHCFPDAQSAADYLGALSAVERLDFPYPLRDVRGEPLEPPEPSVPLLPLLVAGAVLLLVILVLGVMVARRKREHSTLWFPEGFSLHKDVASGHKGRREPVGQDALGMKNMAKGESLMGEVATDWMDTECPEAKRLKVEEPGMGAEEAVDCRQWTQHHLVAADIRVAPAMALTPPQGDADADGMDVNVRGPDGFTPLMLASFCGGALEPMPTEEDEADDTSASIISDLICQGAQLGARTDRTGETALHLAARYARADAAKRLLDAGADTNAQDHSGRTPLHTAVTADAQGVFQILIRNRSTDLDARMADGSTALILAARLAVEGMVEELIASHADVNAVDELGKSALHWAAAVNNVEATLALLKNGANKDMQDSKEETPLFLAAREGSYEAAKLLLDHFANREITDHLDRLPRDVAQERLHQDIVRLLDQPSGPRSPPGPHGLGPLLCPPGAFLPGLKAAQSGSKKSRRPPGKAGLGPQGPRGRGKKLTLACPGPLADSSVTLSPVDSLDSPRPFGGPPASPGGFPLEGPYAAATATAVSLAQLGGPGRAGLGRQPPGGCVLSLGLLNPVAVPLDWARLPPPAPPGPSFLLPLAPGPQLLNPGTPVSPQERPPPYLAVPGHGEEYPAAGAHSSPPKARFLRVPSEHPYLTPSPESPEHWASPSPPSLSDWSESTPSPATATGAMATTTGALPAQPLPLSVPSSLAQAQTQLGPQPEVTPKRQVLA
Torsin-1A-interacting protein 2 (Homo sapiens), sequence (Q8NFQ8 whole entry, looked up): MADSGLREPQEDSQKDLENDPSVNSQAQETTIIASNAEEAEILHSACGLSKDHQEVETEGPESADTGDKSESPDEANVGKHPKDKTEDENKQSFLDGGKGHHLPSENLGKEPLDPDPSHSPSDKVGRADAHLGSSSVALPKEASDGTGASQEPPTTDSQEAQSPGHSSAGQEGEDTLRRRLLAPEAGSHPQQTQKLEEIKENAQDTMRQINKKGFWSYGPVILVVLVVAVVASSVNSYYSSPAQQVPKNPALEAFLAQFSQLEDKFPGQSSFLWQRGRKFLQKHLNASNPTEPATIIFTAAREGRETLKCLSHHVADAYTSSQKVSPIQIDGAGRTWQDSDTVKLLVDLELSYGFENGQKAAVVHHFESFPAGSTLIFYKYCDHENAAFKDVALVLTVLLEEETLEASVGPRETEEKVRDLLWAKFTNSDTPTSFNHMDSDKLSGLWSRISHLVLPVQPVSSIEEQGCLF

Consider `CC(C)(C)OC(=O)CC[C@]1(C(=O)N2CCOCC2)N=C(c2ccc(OCCCO)cc2)O[C@H]1c1ccccc1`, for which the composite z-score in experiment [1] is 0.587; in experiment [5], 2.52; in [7], 0.0038; in [8], 1.26; in experiment [9], 0.348; in [10], -0.0656. The z-score in [2] is 0.0164 (inactive); in [3] it was -0.988 (inactive); in [4], -0.439 (inactive); in experiment [6] it was 0.961 (inactive).
Regarding `CC(C)CN1C(=O)[C@@]2(Cc3ccccc31)c1ccccc1C(=O)N(Cc1ccccc1C(F)(F)F)[C@H]2c1ccc(CO)cc1`, the composite z-score in experiment [1] was -1.7; in experiment [5], -1.21; in experiment [7], 0.0169; in experiment [8], -0.0224; in experiment [9], -0.527; in [10], -0.187. The z-score in experiment [2] was -1.17 (inactive); in experiment [3], -0.147 (inactive); in experiment [4], -3 (inactive); in [6], -0.861 (inactive).
As to `Cc1ccc(C(C)CC(O)C2C=CC3C(=O)N(c4ccccc4)C(=O)C3N2Nc2ccc(C(C)C)cc2)o1` (stereo not given), the composite z-score was 0.843 in [1]; 1.28 in [5]; 0.295 in experiment [7]; -0.641 in [8]; 1.04 in experiment [9]; 0.14 in [10]. The z-score in experiment [2] was 0.379 (inactive); in experiment [3] it was 0.0145 (inactive); in [4] it was 0.842 (inactive); in [6], -1.36 (inactive).
On to `NC(N)=NCc1cn(CCc2c[nH]c3ccccc23)nn1`, for which the composite z-score was 0.974 in experiment [1]; 1.01 in experiment [5]; -0.166 in [7]; 1.36 in [8]; 0.646 in experiment [9]; 0.128 in [10]. Also, the z-score in experiment [2] was -0.289 (inactive); in experiment [3] it was -0.002 (inactive); in experiment [4] it was -1.38 (inactive); in experiment [6], -0.979 (inactive).
Turning to `CC(C)(C)OC(=O)CC[C@@]1(C(=O)O)N=C(c2ccc(OCCCO)cc2)O[C@@H]1c1ccccc1`, the composite z-score is 0.618 in experiment [1]; 3.55 in experiment [5]; 0.021 in experiment [7]; -0.423 in experiment [8]; 0.183 in [9]; -0.0884 in [10]. Besides, the z-score in [2] was 0.586 (inactive); in [3] it was 1.24 (inactive); in experiment [4], 0.519 (inactive); in [6], 0.0219 (inactive).
As for `C#CCNC(=O)[C@H](Cc1ccccc1)NC(=O)[C@@H](N=[N+]=[N-])C(C)C`, the composite z-score in experiment [1] was 0.911; in experiment [5] it was 1.57; in [7] it was -0.116; in experiment [8] it was 0.434; in experiment [9], 0.5; in experiment [10], -0.071. Besides, the z-score in experiment [2] was -0.611 (inactive); in [3], 0.139 (inactive); in [4], -0.229 (inactive); in experiment [6], 0.35 (inactive).
In the case of `COCCOC(=O)N1C(=O)[C@@]2(c3cc(C#CCC(C(=O)OC)C(=O)OC)ccc31)[C@H](c1ccc(OCCO)cc1)N1[C@H](c3ccccc3)[C@H](c3ccccc3)OC(=O)[C@H]1[C@@H]2C(=O)N1CCN(c2ncccn2)CC1`, the composite z-score in [1] came out at 1.45; in experiment [5], 3.17; in experiment [7], 0.0112; in experiment [8], 1.17; in experiment [9] it was 1.07; in experiment [10], 0.0397. The z-score is 1.07 (inactive) in experiment [2], 0.934 (inactive) in experiment [3], 6.44 (inactive) in experiment [4] and 1.75 (inactive) in [6].
For the molecule `C[C@]12C(=O)N(CCCCCCO)[C@@H]3C(=O)N(c4ccc(Cl)cc4)CC=CC31O[C@@H]1/C=C\CCCOC(=O)C12` (stereo not given in full), the composite z-score is 0.807 in [1]; 3.27 in [5]; -0.0665 in experiment [7]; -0.463 in experiment [8]; -0.353 in experiment [9]; -0.194 in experiment [10]. The z-score in [2] was -2.23 (inactive); in [3], -1.63 (inactive); in experiment [4] it was -0.695 (inactive); in experiment [6] it was 1.19 (inactive).
On to `CC[C@@H]1[C@H]2C3C(=O)N(CC)C(=O)C3CC(=O)[C@H]2[C@H](c2ccc(C)cc2)N1S(=O)(=O)c1ccc(C)cc1` (stereo not given in full), for which the composite z-score in experiment [1] was 1.09; in experiment [5], 2.75; in experiment [7] it was -0.203; in experiment [8], 0.712; in [9], 1.12; in experiment [10], -0.0353. Besides, the z-score in experiment [2] was 0.0287 (inactive); in [3], 1.15 (inactive); in experiment [4], 1.6 (inactive); in experiment [6], -0.243 (inactive).
On to `CC(=O)N1Cc2ccccc2C[C@]2(N=C(c3ccc(OCCCO)cc3)O[C@@H]2c2ccccc2)C1=O`, for which the composite z-score was found to be 1.55 in experiment [1]; 3.07 in experiment [5]; 0.0081 in [7]; 0.648 in experiment [8]; 1.07 in experiment [9]; 0.0557 in [10]. Also, the z-score was 0.369 (inactive) in experiment [2], -2.91 (inactive) in experiment [3], 13.6 (active) in experiment [4] and 1.52 (inactive) in [6].
On to `CC=CC(O)C1C=CC2C(=O)N(c3ccccc3)C(=O)C2N1Nc1ccc([N+](=O)[O-])cc1` (stereo not given), for which the composite z-score is 0.725 in [1]; 2.65 in experiment [5]; -0.0931 in [7]; 0.257 in experiment [8]; 0.512 in [9]; 0.0007 in experiment [10]. The z-score in [2] is -0.0987 (inactive); in [3], 1.17 (inactive); in experiment [4] it was 1.44 (inactive); in [6], -0.699 (inactive).
For `CC(C)CNC(=O)[C@@H]1c2ccccc2C(=O)N(Cc2cc(F)cc(C(F)(F)F)c2)[C@H]1c1ccc(CO)cc1`, the composite z-score in experiment [1] was 1.4; in experiment [5] it was 1.73; in experiment [7], 0.188; in experiment [8], 0.179; in [9], 0.379; in experiment [10], -0.0214. Also, the z-score in [2] was -0.212 (inactive); in experiment [3], -0.758 (inactive); in experiment [4], -0.483 (inactive); in [6], 2.93 (inactive).
In the case of `C[C@]1(C(=O)O)c2ccccc2C(=O)N(Cc2ccccc2)[C@H]1c1ccc(CO)cc1`, the composite z-score was -1.68 in experiment [1]; -0.884 in experiment [5]; 0.119 in [7]; -1.51 in [8]; -1.9 in experiment [9]; -0.288 in experiment [10]. The z-score in experiment [2] was 1.09 (inactive); in experiment [3] it was 0.468 (inactive); in experiment [4], 1.37 (inactive); in experiment [6], 0.651 (inactive).
On to `[N-]=[N+]=NCc1ccccc1[C@H]1OC(c2ccc(OCCCO)cc2)=N[C@@]1(CCS(=O)(=O)c1ccccc1)C(N)=O`, for which the composite z-score was 1.47 in experiment [1]; 3.36 in [5]; 0.074 in [7]; 0.086 in [8]; 0.861 in [9]; 0.0929 in experiment [10]. Besides, the z-score in experiment [2] is 0.0249 (inactive); in [3], -0.131 (inactive); in [4], -0.595 (inactive); in [6], -0.199 (inactive).

The values above are taken from PubChem BioAssay.
